# Biological target: Nonstructural protein 3 (Zika virus) (UniProt A0A024AXB9)
# Settings: PRVABC59, Concentration 10.0 uM
# Chain of Nonstructural protein 3 (Zika virus) (A0A024AXB9 as listed by the source): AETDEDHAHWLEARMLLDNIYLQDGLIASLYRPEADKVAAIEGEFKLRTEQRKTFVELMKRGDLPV
smiles,measurement,setting,value
Cc1ccc(C(C)C)c(C(=O)Nc2ccc3c(c2)CNC3)c1,pKD,"Immobilization level 10000.0 pg/mm2, Rmax 25.0 pg/mm2, ka 195679.525 M-1s-1, kd 7.321 1/s",4.43
same,pKD,"Immobilization level 12000.0 pg/mm2, Rmax 28.0 pg/mm2, ka 382623.73 M-1s-1, kd 5.226 1/s",4.87
same,pKD,"Immobilization level 13000.0 pg/mm2, Rmax 25.0 pg/mm2, ka 300897.372 M-1s-1",4.69
Cn1ncc2c(C(=O)Nc3ccc4c(c3)CNC4)cc(C3CC3)nc21,pKD,"Immobilization level 10000.0 pg/mm2, Rmax 33.0 pg/mm2, ka 244724.506 M-1s-1, kd 7.844 1/s",4.49
same,pKD,"Immobilization level 12000.0 pg/mm2, Rmax 31.0 pg/mm2, ka 442165.646 M-1s-1, kd 5.14 1/s",4.93
same,pKD,"Immobilization level 13000.0 pg/mm2, Rmax 33.0 pg/mm2, ka 379334.104 M-1s-1, kd 6.596 1/s",4.76
Cn1ncc2c(C(=O)Nc3ccc4c(c3)CNC4)cc(Br)cc21,pKD,"Immobilization level 10000.0 pg/mm2, Rmax 23.0 pg/mm2, ka 300646.199 M-1s-1, kd 0.327 1/s",5.96
same,pKD,"Immobilization level 12000.0 pg/mm2, Rmax 66.0 pg/mm2, ka 115064.14 M-1s-1, kd 0.186 1/s",5.79
same,pKD,"Immobilization level 13000.0 pg/mm2, Rmax 35.0 pg/mm2, ka 218446.798 M-1s-1, kd 0.273 1/s",5.9
NCCCCc1ccc(NC(=O)c2cc(Cl)cc3[nH]ncc23)cc1,pKD,"Immobilization level 10000.0 pg/mm2, Rmax 4.0 pg/mm2, ka 200640.001 M-1s-1, kd 1.917 1/s",5.02
same,pKD,"Immobilization level 12000.0 pg/mm2, Rmax 9.0 pg/mm2, ka 275409.297 M-1s-1, kd 4.372 1/s",4.8
same,pKD,"Immobilization level 13000.0 pg/mm2, Rmax 11.0 pg/mm2, ka 186293.866 M-1s-1, kd 4.24 1/s",4.64
Cc1cccc(CNc2ccc(Cl)cc2C(=O)Nc2ccc3c(c2)CNC3)n1,pKD,"Immobilization level 10000.0 pg/mm2, Rmax 24.0 pg/mm2, ka 19887.988 M-1s-1, kd 1.214 1/s",4.21
same,pKD,"Immobilization level 12000.0 pg/mm2, Rmax 8.0 pg/mm2, ka 63837.388 M-1s-1, kd 0.552 1/s",5.06
same,pKD,"Immobilization level 13000.0 pg/mm2, Rmax 43.0 pg/mm2, ka 14963.881 M-1s-1, kd 1.059 1/s",4.15
Cc1ccc2cc(Cl)cc(C(=O)Nc3ccc4c(c3)CNC4)c2n1,pKD,"Immobilization level 10000.0 pg/mm2, Rmax 26.0 pg/mm2, ka 93254.644 M-1s-1, kd 1.647 1/s",4.75
same,pKD,"Immobilization level 12000.0 pg/mm2, Rmax 38.0 pg/mm2, ka 56274.373 M-1s-1, kd 0.881 1/s",4.8
same,pKD,"Immobilization level 13000.0 pg/mm2, Rmax 28.0 pg/mm2, ka 92341.007 M-1s-1, kd 1.18 1/s",4.89
N#C[C@H](Nc1ccc2c(c1)CNC2)c1cccc2[nH]ncc12,pKD,"Immobilization level 10000.0 pg/mm2, Rmax 24.0 pg/mm2, ka 92252.014 M-1s-1, kd 0.378 1/s",5.39
same,pKD,"Immobilization level 12000.0 pg/mm2, Rmax 16.0 pg/mm2, ka 78971.5 M-1s-1, kd 0.214 1/s",5.57
same,pKD,"Immobilization level 13000.0 pg/mm2, Rmax 22.0 pg/mm2, ka 80847.64 M-1s-1, kd 0.299 1/s",5.43
O=C(Nc1ccc2c(c1)CNC2)c1cc(F)cc2[nH]ncc12,pKD,"Immobilization level 10000.0 pg/mm2, Rmax 50.0 pg/mm2, ka 86776.347 M-1s-1, kd 0.122 1/s",5.85
same,pKD,"Immobilization level 12000.0 pg/mm2, Rmax 119.0 pg/mm2, ka 21922.372 M-1s-1, kd 0.021 1/s",6.01
same,pKD,"Immobilization level 13000.0 pg/mm2, Rmax 93.0 pg/mm2, ka 46087.669 M-1s-1, kd 0.088 1/s",5.72
CC(C)c1cc(Br)cc(C(=O)Nc2ccc3c(c2)CNC3)c1,pKD,"Immobilization level 10000.0 pg/mm2, Rmax 17.0 pg/mm2, ka 881880.966 M-1s-1, kd 1.212 1/s",5.86
same,pKD,"Immobilization level 12000.0 pg/mm2, Rmax 74.0 pg/mm2, ka 247931.968 M-1s-1, kd 0.872 1/s",5.45
same,pKD,"Immobilization level 13000.0 pg/mm2, Rmax 30.0 pg/mm2, ka 643252.953 M-1s-1, kd 1.046 1/s",5.79
O=C(Nc1ccc2c(c1)CNC2)c1cc(Br)cc2[nH]c(C3CCOCC3)nc12,pKD,"Immobilization level 10000.0 pg/mm2, Rmax 36.0 pg/mm2, ka 49989.202 M-1s-1, kd 0.558 1/s",4.95
same,pKD,"Immobilization level 12000.0 pg/mm2, Rmax 42.0 pg/mm2, ka 41393.875 M-1s-1, kd 0.2 1/s",5.32
same,pKD,"Immobilization level 13000.0 pg/mm2, Rmax 57.0 pg/mm2, ka 35403.894 M-1s-1, kd 0.403 1/s",4.94
CCOCCCN1Cc2ccc(NC(=O)c3cc(Cl)cc4[nH]ncc34)cc2C1,pKD,"Immobilization level 3900.0 pg/mm2, Rmax 34.0 pg/mm2, ka 194403.459 M-1s-1, kd 4.353 1/s",4.65
same,pKD,"Immobilization level 4900.0 pg/mm2, Rmax 26.0 pg/mm2, ka 190862.396 M-1s-1, kd 2.393 1/s",4.9
same,pKD,"Immobilization level 5500.0 pg/mm2, Rmax 37.0 pg/mm2, ka 197216.313 M-1s-1, kd 2.701 1/s",4.86
C[C@H]1Oc2c(cccc2C(=O)Nc2ccc3c(c2)CNC3)NC1=O,pKD,"Immobilization level 10000.0 pg/mm2, Rmax 20.0 pg/mm2, ka 247912.445 M-1s-1, kd 2.654 1/s",4.97
same,pKD,"Immobilization level 12000.0 pg/mm2, Rmax 35.0 pg/mm2, ka 236689.654 M-1s-1, kd 1.809 1/s",5.12
same,pKD,"Immobilization level 13000.0 pg/mm2, Rmax 26.0 pg/mm2, ka 250555.254 M-1s-1, kd 1.96 1/s",5.11
O=C(Nc1ccc([C@H]2CCNC2)cc1)c1cc(Cl)cc2[nH]ncc12,pKD,"Immobilization level 10000.0 pg/mm2, Rmax 36.0 pg/mm2, ka 266986.751 M-1s-1, kd 3.172 1/s",4.92
same,pKD,"Immobilization level 12000.0 pg/mm2, Rmax 43.0 pg/mm2, ka 228557.467 M-1s-1, kd 2.265 1/s",5
same,pKD,"Immobilization level 13000.0 pg/mm2, Rmax 32.0 pg/mm2, ka 486506.686 M-1s-1, kd 3.313 1/s",5.17
CC(C)(C)c1ccc(Cl)cc1C(=O)Nc1ccc2c(c1)CNC2,pKD,"Immobilization level 10000.0 pg/mm2, Rmax 29.0 pg/mm2, ka 451041.562 M-1s-1, kd 5.162 1/s",4.94
same,pKD,"Immobilization level 12000.0 pg/mm2, Rmax 32.0 pg/mm2, ka 233803.873 M-1s-1, kd 2.593 1/s",4.96
same,pKD,"Immobilization level 13000.0 pg/mm2, Rmax 24.0 pg/mm2, ka 278548.314 M-1s-1, kd 2.759 1/s",5
N#C[C@]1(Nc2ccc3c(c2)CNC3)C(=O)Nc2ccc(Cl)cc21,pKD,"Immobilization level 10000.0 pg/mm2, Rmax 25.0 pg/mm2, ka 264211.625 M-1s-1, kd 1.585 1/s",5.22
same,pKD,"Immobilization level 12000.0 pg/mm2, Rmax 32.0 pg/mm2, ka 105814.14 M-1s-1, kd 0.856 1/s",5.09
same,pKD,"Immobilization level 13000.0 pg/mm2, Rmax 39.0 pg/mm2, ka 121808.508 M-1s-1, kd 1.295 1/s",4.97
CCc1ncc(Cl)cc1C(=O)Nc1ccc2c(c1)CNC2,pKD,"Immobilization level 10000.0 pg/mm2, Rmax 18.0 pg/mm2, ka 231152.44 M-1s-1, kd 2.909 1/s",4.9
same,pKD,"Immobilization level 12000.0 pg/mm2, Rmax 36.0 pg/mm2, ka 247716.147 M-1s-1, kd 2.057 1/s",5.08
same,pKD,"Immobilization level 13000.0 pg/mm2, Rmax 25.0 pg/mm2, ka 245446.465 M-1s-1, kd 2.231 1/s",5.04
N#CCCNC(=O)[C@H](Nc1ccc2c(c1)CNC2)c1cc(Cl)cc(C2CC2)c1,pKD,"Immobilization level 10000.0 pg/mm2, Rmax 28.0 pg/mm2, ka 442303.592 M-1s-1, kd 0.092 1/s",6.68
same,pKD,"Immobilization level 12000.0 pg/mm2, Rmax 54.0 pg/mm2, ka 245042.447 M-1s-1, kd 0.064 1/s",6.58
same,pKD,"Immobilization level 13000.0 pg/mm2, Rmax 39.0 pg/mm2, ka 364691.558 M-1s-1, kd 0.079 1/s",6.67
CC(C)NC(=O)[C@H](Nc1ccc2c(c1)CNC2)c1cc(Cl)cc2[nH]ncc12,pKD,"Immobilization level 10000.0 pg/mm2, Rmax 25.0 pg/mm2, ka 625134.982 M-1s-1, kd 0.246 1/s",6.4
same,pKD,"Immobilization level 12000.0 pg/mm2, Rmax 48.0 pg/mm2, ka 290518.5 M-1s-1, kd 0.198 1/s",6.17
same,pKD,"Immobilization level 13000.0 pg/mm2, Rmax 30.0 pg/mm2, ka 486694.476 M-1s-1, kd 0.217 1/s",6.35
O=C(Nc1ccc2c(c1)CNC2)c1ccc(F)c2[nH]ncc12,pKD,"Immobilization level 10000.0 pg/mm2, Rmax 1.0 pg/mm2, ka 202467.762 M-1s-1, kd 1.761 1/s",5.06
same,pKD,"Immobilization level 12000.0 pg/mm2, Rmax 8.0 pg/mm2, ka 155094.955 M-1s-1, kd 1.71 1/s",4.96
same,pKD,"Immobilization level 13000.0 pg/mm2, ka 200831.038 M-1s-1, kd 1.747 1/s",5.06
O=C(NC[C@H]1CCCO1)[C@H](Nc1ccc2c(c1)CNC2)c1cc(Cl)cc(C2CC2)c1,pKD,"Immobilization level 10000.0 pg/mm2, Rmax 42.0 pg/mm2, ka 577169.922 M-1s-1, kd 0.179 1/s",6.51
same,pKD,"Immobilization level 12000.0 pg/mm2, Rmax 59.0 pg/mm2, ka 295597.466 M-1s-1, kd 0.112 1/s",6.42
same,pKD,"Immobilization level 13000.0 pg/mm2, Rmax 62.0 pg/mm2, ka 409256.138 M-1s-1, kd 0.153 1/s",6.43
Cc1ccc(S(=O)(=O)CNC(=O)[C@H](Nc2ccc3c(c2)CNC3)c2cc(Cl)cc3[nH]ncc23)cc1,pKD,"Immobilization level 10000.0 pg/mm2, Rmax 21.0 pg/mm2, ka 226355.861 M-1s-1, kd 0.557 1/s",5.61
same,pKD,"Immobilization level 12000.0 pg/mm2, Rmax 37.0 pg/mm2, ka 111566.09 M-1s-1, kd 0.368 1/s",5.48
same,pKD,"Immobilization level 13000.0 pg/mm2, Rmax 27.0 pg/mm2, ka 177747.1 M-1s-1, kd 0.47 1/s",5.58

# — ChEMBL document CHEMBL5598561, “ASAP - In vitro binding kinetics” (2024)
